SNCA viab count: counter-screen for SNCA expression inhibitors: cell viability | HEK-293-SNCA-luc viability, GF-AFC fluorescence, 24 h | Potency, µM (top dose mostly 57.1 µM), usual class: cytotoxic | 150,000 tested, 0.12% active | AID 1671193; also: nearly all actives have a fitted effect of over 30% in size
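Cytotoxicity counterscreen: after 24 h compound treatment of genome-edited SNCA-luciferase HEK-293 cells, live-cell protease substrate GF-AFC read by fluorescence after 30 min; activity scaled between DMSO (0%) and medium-only (-100%), curves Hill-fitted.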
IP6K1 inhibitor: blocks human inositol hexakisphosphate kinase 1; AID 1645851; IP6K1 kinase, ADP-Glo luminescence, 2 h; active compounds read low; 140,000 tested, 0.81% active; Q92551; activity change, % (series mostly up to about 58 µM); in the data active = activity change below about -25%
Target sequence (Q92551 whole entry, looked up): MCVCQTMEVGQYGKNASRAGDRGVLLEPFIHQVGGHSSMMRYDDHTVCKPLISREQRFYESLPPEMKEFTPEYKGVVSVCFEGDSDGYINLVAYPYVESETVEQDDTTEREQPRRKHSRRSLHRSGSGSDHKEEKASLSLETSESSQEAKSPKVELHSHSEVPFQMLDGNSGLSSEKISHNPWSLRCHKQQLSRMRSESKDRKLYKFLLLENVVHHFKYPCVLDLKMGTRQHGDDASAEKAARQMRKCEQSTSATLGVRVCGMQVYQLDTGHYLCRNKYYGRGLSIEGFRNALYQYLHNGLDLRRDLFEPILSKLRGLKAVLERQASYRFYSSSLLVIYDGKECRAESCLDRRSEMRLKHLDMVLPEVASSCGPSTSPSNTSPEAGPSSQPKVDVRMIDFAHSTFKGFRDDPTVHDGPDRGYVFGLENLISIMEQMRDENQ
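ADP-Glo luminescence measures ADP made by human IP6K1 during a 2 h RT reaction with ATP/IP6 (mix at 1.3 mM/130 uM); top library doses 57.5 and 19.1 uM final.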
SNCA expr inh: inhibitors of alpha-synuclein (SNCA) gene expression. HEK-293 SNCA-luciferase knock-in, luminescence, 24 h. 140,000 tested, 0.17% active. Potency, µM (series often up to 57.2 µM), usual class: inhibitors; also: nearly all actives have a fitted effect of over 45% in size
GPT2 inhibitor: inhibitors of human GPT2 alanine aminotransferase; Recombinant GPT2, coupled pyruvate oxidase/HRP Amplex Red fluorescence; Potency, µM (series often up to 57.7 µM), usual class: inhibitors; 100,000 tested, 0.25% active; also: nearly all actives have a fitted effect of over 60% in size
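Recombinant GPT2 (10ng/uL) with 250uM a-KG and 2mM L-alanine, 30 min at room temperature, in HEPES pH 7.5 buffer. Pyruvate detected by pyruvate oxidase/HRP/Amplex Red fluorescence after 30 min in the dark; AOA (50uM) as positive control.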
IP6K1 inh cnf: confirmation of human IP6K1 inhibitors; 1,200 tested, 13% active; AID 1645852; Potency, µM (highest dose often 49 µM), usual class: inhibitors; shares compounds with IP6K1 inhibitor; recombinant IP6K1 kinase, ADP-Glo luminescence, 2 h; also: nearly all actives have a fitted effect of over 65% in size
Hits are given with their value; - = inactive; ? = inconclusive; . = no result given; ! = repeats disagree; [ ] = remark or other dose. Sampled rows, rich in hits. Any-hit rate of the full collection: about 1%. Unless noted, calls follow the shape of the dose curve; as a rule, active = well fitted curve in the direction sought with a large enough effect; inconclusive = small, poorly fitted or top-dose-only effect, or another doubt; inactive = no such curve, though single readings can be large; an effect the other way counts as inactive or inconclusive.

SMILES	SNCA viab count	IP6K1 inhibitor	SNCA expr inh	GPT2 inhibitor	IP6K1 inh cnf
C#Cc1cccc(Nc2ncnc3cc(OCCOC)c(OCCO)cc23)c1	?	.	?	-	.
COc1ccc(NC2CCCN(C(=O)c3cc(C(C)=O)n[nH]3)C2)cc1OC (centres undefined)	-	-	-	?	.
Cc1ccc(-c2nc(CNC(=O)C(C)CN)[nH]c2-c2ccccn2)cc1 (centres undefined)	-	-	-	-	.
c1ccc(CN2C[C@@H]3CC[C@H](C2)N(Cc2ccc4nsnc4c2)C3)nc1	-	-	-	-	.
COCCCNC(=O)N1CCCC(COc2ccccc2C(=O)N2CCCCC2)C1 (centres undefined)	-	-	-	-	.
Cc1cc(C)c2oc(C(=O)Nc3ccc(S(=O)(=O)N4CCCCC4)cc3)cc(=O)c2c1	-	-26	?	.	-
CCc1nc2ccccc2n1CCCCOc1ccccc1C	-	-30	?	.	-
Cc1[nH]c(/C=C2\C(=O)Nc3ccc(F)cc32)c(C)c1C(=O)NCCN1CCCC1	-	-	.	-	-
Cc1ccnc2nc(NC(=O)c3ccccc3Cl)nn12	-	-25	-	.	-
COC1CN(c2cccc(F)c2)C12CCN(C(=O)NCCc1ccccc1)CC2 (centres undefined)	-	-	-	-	.
O=C(NCCOc1ccccc1)c1nc2c(o1)CCN(Cc1ccc3[nH]ccc3c1)CC2	-	-	-	-	.
Cc1ccc(NC(=O)c2cnn3c(C(F)F)cc(-c4ccccc4)nc23)c(C)c1	-	-50	-	.	-
CCNc1ncc(C(=O)N2CCCC(Nc3ccc(OC)cc3)C2)cn1 (centres undefined)	-	-	-	-	.
Cc1cccc2sc(N(CCN(C)C)C(=O)c3ccc4c(c3)OCCO4)nc12	-	-35	-	.	-
CC(C)Cn1c(=O)c2ccccc2n2c(CCC(=O)NCc3ccc(Cl)cc3)nnc12	-	-28	-	.	-
CCOC(=O)c1cc2c(=O)n3ccccc3nc2n(Cc2ccco2)c1=NC(=O)c1cccc(F)c1	?	-39	-	.	-
CCNC(=O)N(C)Cc1cccc(N2CCN([S+](=O)([O-])c3c(Cl)cccc3Cl)CC2)c1F	.	-	.	.	.
O=C(Nc1cc(Cl)ccc1Cl)c1cc(S(=O)(=O)N2CCCc3ccccc32)ccc1F	-	-30	-	.	-
Cc1cccc2c1O[C@H]1[C@H](C(N)=O)CN(C(=O)OCC(C)(C)C)[C@@H]21	.	-	.	.	.
FC(F)(F)c1ccccc1-c1nc(NCc2ccc(Cl)cc2)c2ccccc2n1	.	.	.	.	-
Cc1cccc(OCCCCn2c(C3CC(=O)N(c4ccc(C)cc4C)C3)nc3ccccc32)c1 (centres undefined)	?	-39	?	.	-
CN(C)C(=O)C(C)(C)Oc1nn(Cc2cccc(Cl)c2)c2ccccc12	-	-	?	-	.
NC(=O)Cc1c[nH]c2ncc(-c3ccccc3C(F)(F)F)cc12	-	-34	-	-	?
Cc1ccc(-n2nc(CO)c(C(=O)NC(C)CCCc3ccccc3)n2)cc1 (centres undefined)	-	-31	-	.	-
CCCS(=O)(=O)Nc1ccc(F)c(C(=O)c2c[nH]c3ncc(Cl)cc23)c1F	?	-31	12µM	-	?
SMILES	SNCA viab count	IP6K1 inhibitor	SNCA expr inh	GPT2 inhibitor	IP6K1 inh cnf
CCCCN(CC)C(=O)Cn1c(=O)n(-c2ccc(OCC)cc2)c(=O)c2c3c(sc21)CCC3	-	-33	-	.	-
CSCCNC(=O)[C@@H]1CCCN1c1nccc(Nc2ccccc2Cl)n1	-[12.5 µM]	-	-	?	.
CC(=O)c1ccc(N2CCN(c3ccc(NC(=O)c4ccc(F)cc4)cc3C(=O)O)CC2)cc1	-	-	-	.	.
O=C(Cc1c[nH]c2ncc(-c3ccc(Cl)cc3)cc12)NCc1cccnc1	-	-25	-	-	-
C/C=C(\C)C(=O)O[C@H]1[C@@H](O[C@]2(COC(=O)CC(C)C)O[C@H](COC(=O)C(C)C)[C@@H](OC(C)=O)[C@@H]2O)O[C@H](COC(C)=O)[C@@H](O)[C@@H]1O	-	-38	.	-	?
O=C(Nc1ccc(Cl)cc1)N1CCN(c2ccc3nnc(-c4ccccc4)n3n2)CC1	?	-30!	-	.	?
COc1ncccc1-c1cnc2[nH]cc(CC(N)=O)c2c1	-	-29	-	-	?
CCOc1cc(-c2ccc(OC(=O)c3ccc(C)cc3)c(OC)c2)cc(=O)c2c(C)oc(C)c12	-	-27	-	.	-
Cc1ccc2c(c1)C(=O)C(=O)N2Cc1ccc(OC(C)C)cc1	?	-38	?	.	-
N#Cc1ccc(-c2cnc3[nH]cc(NC(=O)c4cccnc4)c3c2)cc1	-	-28	.	-	?
CCCC(=O)Nc1ccc2c(c1)nc(CN1CCN(C(=O)OCC)CC1)n2C(C)C	-	-28	?	.	-
COC(=O)[C@@H]1Cc2c([nH]c3ccccc23)[C@H]2C[C@@H](NC(C)C)C[C@@H](c3ccccc3)N21	?	-	-	-	.
COc1ccc(CN2CC3(CCN(C(=O)Nc4cccc(C(F)(F)F)c4)CC3)C2=O)cc1	-	-	-	-	.
O=C(O)c1ccccc1Nc1ccccc1	-	.	-	-	.
CCOC(=O)C1(Cc2ccccc2F)CCCNC1 (centres undefined)	-	-	-	-	.
COc1ccc(C(=O)Cn2c(=O)c(-c3cc(C)ccc3NC(C)=O)nc3ccccc32)cc1	?	-	-	.	.
Cc1noc(C)c1[S+](=O)([O-])N1CCCC1C(=O)N1CCC(c2nc3ccncc3[nH]2)CC1 (centres undefined)	-	-31	-	-	-
COc1ccc(NC(=O)C2CCC(CNS(=O)(=O)c3csc(C(N)=O)c3)CC2)cc1 (centres undefined)	-	-39	-	.	?
O=C1Nc2ccc(-c3ccc4c(c3)OCO4)cc2C(=O)N2CC[C@H](NC(=O)N3CCOCC3)[C@@H]12	-	-	-	-	.
Cc1cc(C)cc(OC(=O)c2snnc2C)c1	-	-35	-	.	-
CCOC(=O)c1ccc(NC(=O)CC2C(=O)N(c3ccc(F)cc3)C(=O)N2Cc2ccc(C)cc2)cc1 (centres undefined)	-	-29	?	.	?
COc1ccc(-c2cnc3[nH]cc(CC(=O)N4CCCC4)c3c2)cc1	-	-	-	?	.
CN(C)C(=O)c1cc(-c2ccccc2F)cc2c1OCCN2Cc1cccnc1	-	-	?	?	.
COc1ccccc1NC(=O)Cn1nc2c3cc(F)ccc3n(Cc3cccc(C)c3)cc-2c1=O	-	-	-	.	.
Cc1noc(C)c1-c1cc2c(cc(-c3ccccc3)n2C)c(-c2ccnn2C)n1	-	-45	-	-	?
CCc1ccccc1N1CC(c2nc3ccccc3n2CCCCOc2ccccc2OC)CC1=O (centres undefined)	-	-	-	.	.
CCOC(=O)c1ccc(NC(=O)CSc2nc3cc4ccccc4cc3[nH]2)cc1	-	-26	-	.	-
COc1ccccc1Cn1c(C2CC(=O)N(c3ccccc3OC)C2)nc2ccccc21 (centres undefined)	?	-43	-	.	-
COc1ccc(-c2cnc3[nH]cc(CC(N)=O)c3c2)cc1OC	-	-31	-	-	?
O=C(NCc1cccnc1)c1cc(-c2ccccc2F)cc2c1OCCN2Cc1cccnc1	?	-28	-	?	?

Screening data as filed in PubChem.
